Experimental findings from PubChem BioAssay (EPA / NIEHS) are described below.

Inconclusive results are not listed. Activity calls are given as the source filed them. How the source made its calls, unless noted: active means hit-call score of the fitted dose curve at least 0.9, where 1 is the maximum; inactive means score below 0.9.

A short description of assay [1]: ACEA_ER_80hr: ACEA Biosciences xCELLigence Real-Time Cell Analysis on Estrogen Receptor Agonism for Proliferation (AID 2282667; active means hit-call score of the fitted dose curve at least 0.9, where 1 is the maximum). Particulars: T47D proliferation, impedance (xCELLigence), 80 h. The gist of the method: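 Real-time electrical impedance tracked growth of the human breast line T47D, with the 80 h post-dosing value used. Dosing spanned eight 1:4 steps down from a 100 uM final top concentration, run in duplicate.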

Assay [2] in a line: APR_HepG2_CellCycleArrest_24hr: Apredica 24-hour HepG2 Assay for Cell Cycle Arrest (AID 2282905).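 Further: cell cycle arrest scored as ratio of 2N to 4N nuclear DNA content.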 Particulars: imaging, actives raise or lower the signal. The gist of the method: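 After 24 h exposure at 0.39–200 uM in 0.5% DMSO, fixed cells received Hoechst 33342 staining. Imaging quantified per-nucleus DNA content; gain or loss fitted against DMSO controls.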
Assay [3] is described as follows: APR_HepG2_NuclearSize_24hr: Apredica 24-hour HepG2 Assay for Nuclear Size (AID 2282907). The conditions noted are these: high-content imaging, actives raise or lower the signal. The gist of the method:
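Nuclear size from Hoechst 33342-stained, formaldehyde-fixed HepG2 nuclei imaged by high-content microscopy, after 24 h dosing at ten concentrations from 0.39 to 200 uM in 0.5% DMSO; gain or loss relative to DMSO baseline.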

A short description of assay [4]: APR_HepG2_CellLoss_24hr: Apredica 24-hour HepG2 Assay for Cell Loss (AID 2282908).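 On AC50: fit in both directions so a hit may be cell loss or gain.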 The conditions noted are these: high-content imaging. The gist of the method:
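Nuclei stained with Hoechst 33342 after formaldehyde fixation (3.7%) were imaged at 20x to count cells. Exposure lasted 24 hr, at ten concentrations from 0.39 to 200 uM in duplicate, with 0.5% v/v DMSO. Fit bidirectional, relative to DMSO.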

Assay [5] is described as follows: APR_HepG2_MicrotubuleCSK_24hr: Apredica 24-hour HepG2 Assay for Microtubule CSK Stabilty (AID 2282909). Particulars: HepG2 microtubule cytoskeleton imaging, actives raise or lower the signal. The method, boiled down:
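Fixed HepG2 cells were stained for alpha-tubulin and imaged after 24 hr exposure to ten concentrations spanning 0.39–200 uM in 0.5% DMSO. Signal change was fitted in both directions relative to DMSO; taxol was the positive control.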

Assay [6] can be described thus: APR_HepG2_MitoticArrest_24hr: Apredica 24-hour HepG2 Assay for Mitotic Arrest (AID 2282910). Particulars: high-content imaging, actives raise or lower the signal. The method, boiled down:
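HepG2, 24 hr dosing, 0.39–200 uM, 0.5% DMSO final. Formaldehyde-fixed, Triton-permeabilised, anti-phospho-histone H3 plus Hoechst. ArrayScan imaging at 20x; bidirectional fit vs DMSO baseline.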

Assay [7] in a line: APR_HepG2_MitoMembPot_24hr: Apredica 24-hour HepG2 Assay for Mitochondrial Membrane Potential (AID 2282911). Particulars: imaging, actives raise or lower the signal. The gist of the method:
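Cells are dosed for 24 hr across 0.39 to 200 uM with solvent held at 0.5% DMSO. They are then stained with 250 nM MitoTracker Red CMXRos for 30 min, fixed in 3.7% formaldehyde and imaged.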

Assay [8] can be described thus: APR_HepG2_MitoMass_24hr: Apredica 24-hour HepG2 Assay for Mitochondrial Mass (AID 2282912). Particulars: high-content imaging, actives raise or lower the signal. The gist of the method:
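Endpoint is MitoTracker Red CMXRos (250 nM, 30 min, pre-fixation) intensity from 20x high-content imaging, nuclei located by Hoechst. Human HepG2 cells received ten concentrations from 0.39 to 200 uM in 0.5% DMSO for 24 hr, duplicate wells. Bidirectional fit relative to DMSO.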

Assay [9] can be described thus: APR_HepG2_CellCycleArrest_72hr: Apredica 72-hour HepG2 Assay for Cell Cycle Arrest (AID 2282914). Particulars: high-content imaging, actives raise or lower the signal. The method, boiled down: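 Read-out is Hoechst-stained nuclear DNA content measured by automated fluorescence imaging (20x, six images per well), fitted in both directions relative to DMSO. Human HepG2 liver cells received 0.39–200 uM compound for 72 hr at 0.5% v/v DMSO.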

Assay [10] can be described thus: APR_HepG2_CellLoss_72hr: Apredica 72-hour HepG2 Assay for Cell Loss (AID 2282915). The conditions noted are these: high-content imaging. The gist of the method: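 HepG2 cells exposed 72 h to compound at 0.39–200 uM (10 concentrations, duplicate) in 0.5% DMSO. Fixed with 3.7% formaldehyde and Hoechst 33342-stained. Imaged at 20x; nuclear count gives cell number, fitted bidirectionally versus DMSO.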

Assay [11] in a line: APR_HepG2_P-H2AX_72hr: Apredica 72-hour HepG2 Assay for H2AX Phosphorylation (AID 2282916).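 Further: phospho-histone H2A.x immunostain intensity per cell marking DNA damage.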 The conditions noted are these: imaging, actives raise or lower the signal. The method, boiled down:
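Phospho-histone H2A.x immunofluorescence, multiplexed with Hoechst and c-Jun, quantified by high-content imaging. Compounds applied to HepG2 for 72 h across ten concentrations (0.39–200 uM, 0.5% DMSO), in duplicate; DMSO baseline.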

Assay [12] in a line: APR_HepG2_MitoMembPot_72hr: Apredica 72-hour HepG2 Assay for Mitochondrial Membrane Potential (AID 2282917). The conditions noted are these: imaging, actives raise or lower the signal. The method, boiled down:
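HepG2 cells dosed 72 hr with compound at 0.39–200 uM in duplicate, 0.5% v/v DMSO final. Mitochondria stained with 250 nM MitoTracker Red CMXRos for 30 min before formaldehyde fixation, imaged by high-content fluorescence; bidirectional fit versus DMSO.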

A short description of assay [13]: APR_HepG2_MicrotubuleCSK_72hr: Apredica 72-hour HepG2 Assay for Microtubule CSK Stabilty (AID 2282919). The conditions noted are these: HepG2 microtubule cytoskeleton, high-content imaging, actives raise or lower the signal. The gist of the method:
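HepG2, 72 hr cmpd exposure, 0.39–200 uM (10 pts, duplicate), 0.5% DMSO. 3.7% formaldehyde fix, 0.5% Triton perm, anti-alpha-tubulin/Cy5 plus Hoechst. HCS fluorescence intensity; bidirectional fit vs DMSO baseline; taxol as positive control.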

Assay [14] in a line: APR_HepG2_P-H2AX_24hr: Apredica 24-hour HepG2 Assay for H2AX Phosphorylation (AID 2282920). The conditions noted are these: high-content imaging, actives raise or lower the signal. The gist of the method: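 HepG2, 24 hr, cpd 0.39–200 uM (10 conc, duplicate), DMSO 0.5% v/v final. Fix 3.7% formaldehyde, Triton X-100 permeabilize, anti-phospho-H2A.x 1:200 + Hoechst 2 ug/mL. Imaged, bidirectional fit vs DMSO.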

The nature of assay [15]: APR_HepG2_StressKinase_72hr: Apredica 72-hour HepG2 Assay for Stress Kinase (AID 2282921). The conditions noted are these: HepG2 stress kinase (phospho-c-Jun) imaging, actives raise or lower the signal. The method, boiled down:
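Stress kinase signal is phospho-c-Jun immunofluorescence (1:500 primary, Cy3 secondary) in fixed, permeabilized human HepG2 cells imaged at 20x. Exposure lasted 72 hr over ten concentrations from 0.39 to 200 uM, 0.5% DMSO, in duplicate. Bidirectional fit versus DMSO.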

A short description of assay [16]: APR_HepG2_StressKinase_24hr: Apredica 24-hour HepG2 Assay for Stress Kinase (AID 2282922). Particulars: HepG2 stress kinase (phospho-c-Jun) imaging, actives raise or lower the signal. The gist of the method:
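Read-out: phospho-c-Jun immunofluorescence (Cy3 secondary) quantified by high-content imaging at 20x, nuclei defined by Hoechst 33342. Human HepG2 liver cells dosed 24 hr, 0.39–200 uM, DMSO 0.5% v/v; gain or loss of signal fitted relative to DMSO.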

Assay [17] in a line: APR_HepG2_MitoMass_72hr: Apredica 72-hour HepG2 Assay for Mitochondrial Mass (AID 2282924).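 Further: MitoTracker Red CMXRos stain intensity per cell imaged as mitochondrial mass.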 The conditions noted are these: high-content imaging, actives raise or lower the signal. The gist of the method:
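Read-out: MitoTracker Red fluorescence intensity from automated imaging (20x, six fields per well) in human HepG2 liver cells. Dosing ran 72 hr, 0.39–200 uM, 0.5% DMSO; bidirectional curve fitting versus DMSO baseline.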

Assay [18] can be described thus: APR_HepG2_NuclearSize_72hr: Apredica 72-hour HepG2 Assay for Nuclear Size (AID 2282925). Particulars: high-content imaging, actives raise or lower the signal. The gist of the method:
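Read-out: nuclear diameter from Hoechst 33342 images (ArrayScan, 20x, six fields/well), via cell-cycle image analysis. HepG2 were dosed 0.39–200 uM for 72 hr in 0.5% DMSO. Bidirectional fit relative to DMSO.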

Assay [19] is described as follows: APR_HepG2_p53Act_24hr: Apredica 24-hour HepG2 Assay for p53 Activation (AID 2282913).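 Further: p53 protein immunofluorescence averaged per cell in HepG2 with Hoechst nuclei.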 The conditions noted are these: high-content imaging, actives raise or lower the signal. The gist of the method:
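Human HepG2 liver cells; 24 hr cpd treatment, 0.39–200 uM, 0.5% DMSO final. Fixed in 3.7% formaldehyde, permeabilized with 0.5% Triton X-100, stained with anti-p53/Cy5 plus Hoechst 33342. Six images per well at 20x; gain or loss vs DMSO.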

Assay [20] in a line: APR_HepG2_MitoticArrest_72hr: Apredica 72-hour HepG2 Assay for Mitotic Arrest (AID 2282918). Particulars: high-content imaging, actives raise or lower the signal. The gist of the method:
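Read-out is phospho-histone H3 immunofluorescence with Hoechst nuclear segmentation, imaged at 20x. Human HepG2 liver cells received ten concentrations (0.39–200 uM, final DMSO 0.5% v/v) for 72 hr before fixation. Gain or loss of signal was fitted relative to DMSO.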

`FC(F)(F)C(F)(F)C(F)(F)C(F)(F)C(F)(F)C(F)(F)I`: in assay [1], the result was inactive.
Usually AC50 stands for the concentration giving half of the maximal activity seen. Regarding `Nc1ccn([C@@H]2O[C@H](CO)[C@@H](O)[C@@H]2O)c(=O)n1`, the result in assay [1], in assay [5], in assay [6], in assay [7], in [12] and in [13] was inactive. The molecule was called inactive in assay [15], in [16] and in assay [17]. Further, the AC50 in [2] was 0.0387 µM (active); in assay [3], 0.0391 µM (active); in assay [4] it was 0.149 µM (active); in [8], 0.0391 µM (active); in [9], 0.0618 µM (active); in [10], 0.0391 µM (active). Further, the AC50 is 0.202 µM (active) in assay [11], 0.0979 µM (active) in assay [14] and 0.0394 µM (active) in assay [18].
In the case of `OC[C@H]1O[C@@](CO)(O[C@H]2O[C@H](CO)[C@@H](O)[C@H](O)[C@H]2O)[C@@H](O)[C@@H]1O`, the molecule was called inactive in [1], in assay [2], in assay [3], in [4], in assay [6] and in assay [7]. For the same molecule, the outcome in [8], in [9], in [10], in assay [11], in assay [12] and in [13] was inactive. In addition, the result in assay [14], in assay [15], in assay [16], in [17] and in [18] was inactive.
As to `c1ccc(C(O[C@@H]2CCCN(CCc3ccc4c(c3)OCO4)C2)c2ccccc2)cc1`, the result in assay [1], in assay [3], in [7], in [9], in [12] and in assay [13] was inactive. In addition, the molecule was called inactive in assay [16] and in [18]. For the same molecule, the AC50 was 99.9 µM (active) in assay [4]; 88.3 µM (active) in assay [5]; 96.3 µM (active) in [6]; 100 µM (active) in assay [8]; 103 µM (active) in assay [19]; 98.3 µM (active) in [10]. The AC50 in assay [11] is 96 µM (active); in [14], 103 µM (active); in [15], 100 µM (active); in [17] it was 99.7 µM (active).
On to `C[C@]12C=CC(=O)C=C1CC[C@H]1[C@@H]3C[C@@H](O)[C@](O)(C(=O)CO)[C@@]3(C)C[C@H](O)[C@@]12F`, for which the AC50 in assay [1] is 10.9 µM (active). Also, the result in assay [2], in assay [3], in assay [4], in [6], in assay [7] and in assay [8] was inactive. The molecule was classed as inactive in assay [19], in [9], in [10], in assay [11], in assay [12] and in assay [13]. Moreover, the molecule was classed as inactive in [14], in assay [15], in assay [16], in assay [17] and in assay [18].
Take `O=C(O)[C@H](O)[C@@H](O)C(=O)O`: the outcome in assay [1], in [2], in assay [3], in assay [4], in assay [6] and in [7] was inactive. The call in [8], in assay [9], in assay [10], in [11], in [12] and in [13] was inactive. Moreover, the molecule was called inactive in assay [14], in assay [15], in [16], in [17] and in assay [18].
`OCCNCCO`: the result in assay [1], in assay [3], in assay [4], in assay [5], in [6] and in assay [7] was inactive. The molecule was called inactive in assay [8], in [9], in [10], in [11], in assay [12] and in assay [20]. In addition, the molecule was classed as inactive in assay [13], in assay [14], in assay [15], in [16], in assay [17] and in [18].
